Most compounds without a hit are left out; they make up all but 2.4% or so of the library.
D2 ag-1: agonists of human D2 dopamine receptor; activation, % at 2 µM; P14416; hit rate 0.53% among 340,000; AID 485358; HEK293 T-REx D2 cells, calcium flux agonist mode;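 active = activation over 3 SD above normal in the single-dose calcium agonist read, cut at about 30% in these data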
Target sequence (P14416 whole entry, looked up): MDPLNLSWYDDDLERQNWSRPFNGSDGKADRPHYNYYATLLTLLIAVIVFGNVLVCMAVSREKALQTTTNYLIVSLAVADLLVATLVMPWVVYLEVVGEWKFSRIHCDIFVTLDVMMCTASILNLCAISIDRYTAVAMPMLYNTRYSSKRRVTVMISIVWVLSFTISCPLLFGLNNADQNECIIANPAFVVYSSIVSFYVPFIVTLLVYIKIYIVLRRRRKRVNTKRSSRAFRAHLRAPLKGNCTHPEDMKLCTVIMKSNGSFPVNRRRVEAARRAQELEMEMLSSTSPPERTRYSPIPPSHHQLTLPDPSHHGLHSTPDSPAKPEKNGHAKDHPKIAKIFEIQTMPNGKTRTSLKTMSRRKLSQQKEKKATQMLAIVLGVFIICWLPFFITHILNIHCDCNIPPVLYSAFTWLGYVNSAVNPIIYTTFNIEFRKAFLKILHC
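Agonism is scored from calcium flux in a force-coupled, inducible HEK293 cell line expressing D2, read kinetically for 180 s after compound addition against dopamine controls.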
D2 PAM-1: human D2 receptor positive allosteric modulation; AID 624464; P14416; DiscoveRx D2 beta-arrestin cells, luminescence, 90 min; 100% = 57 uM dopamine signal; potentiation, % (no concentration beside the values); hit rate 0.23% among 360,000; in the data active = potentiation above about 50%; inconclusive = mostly about 30% to 49%
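PathHunter D2 cells, attached overnight at 37 deg C, received compound in DMSO plus dopamine at EC20 (50 nM final) for 90 min at 37 deg C. Beta-arrestin recruitment was read as luminescence after 1 h with detection reagent at ambient temperature.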
D2 ag-2: agonists of human D2 dopamine receptor (beta-arrestin). activation, % (test concentration not listed). P14416. DiscoveRx PathHunter D2 beta-arrestin, luminescence, 90 min; 100% = 57 uM dopamine signal. hit rate 0.084% among 360,000; in the data active = activation above about 40%; inconclusive = between about 15% and that limit
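Agonist mode: compounds alone added to overnight-plated D2 PathHunter cells for 90 min at 37 C, with 57 uM final dopamine (EC100) defining full response. Beta-arrestin recruitment detected by chemiluminescent reagent, read after 1 h at ambient temperature.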
D2 antag: antagonizes the human D2 dopamine receptor | P14416 | HEK293 TREx D2 cells, calcium flux, dopamine EC80 | inhibition, % at 10 µM | hit rate 2% among 340,000 | AID 485344; in the data active = inhibition above about 30%; inactive = below that, where a call was filed
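Read-out: kinetic calcium fluorescence (1 cycle/s) in inducible HEK293 T-REx D2 cells after an EC80 dopamine addition that followed 180 s compound preincubation. Loss of the dopamine response indicates antagonism.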
D2 PAM-2: positively modulates the human D2 dopamine receptor allosterically. HEK293 T-REx D2, calcium flux, EC20 dopamine potentiation. potentiation, % at 10 µM. hit rate 0.34% among 340,000;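 active = potentiation over 3 SD above the plate norm, cut at about 30% in these data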
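Tetracycline-induced Hek293 Trex D2 cells, force-coupled to calcium, loaded with no-wash calcium dye. Compound added with 180 s kinetic read for agonism, then EC20 dopamine and a further 180 s read for potentiation.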
Numbers stand for hits; - = inactive; ? = inconclusive; . = not tested or not shown; ! = repeats disagree.

SMILES	D2 ag-1	D2 PAM-1	D2 ag-2	D2 antag	D2 PAM-2
O=C1CC(c2ccncc2)c2cc3c(cc2N1)OCO3 (centres undefined)	-	-	-	37	-
COC(=O)/C(C#N)=C1/SC=C(C)N1c1ccccc1	.	-	-	.	34
N=c1oc2ccc(Br)cc2cc1C(=O)NCc1ccc(F)cc1	-	-	-	-	-
COc1ccc(Br)cc1/C=C/C(=O)Nc1ccc(C)cc1	-	-	-	74	-
CC(=O)Nc1ccc(C(=O)COC(=O)c2cccs2)c(F)c1	-	-	-	34.7	-
COc1ccc(C)cc1S(=O)(=O)N(C)CC(=O)NCc1ccncc1	-	-	-	33	-
COc1ccc(C)cc1S(=O)(=O)Nc1ccc(F)c(Cl)c1	-	-	-	32.0	-
O=C(CCN1CCN(Cc2ccccc2)CC1)Nc1ccc(OCc2ccccc2)cc1	-	-	-	42	-
Cn1c(N)c(C(=O)CSc2nnc(-c3ccccc3F)n2C2CC2)c(=O)n(C)c1=O	-	-	-	-	-
N/C(=N\OC(=O)c1cccc(F)c1)c1cccc([N+](=O)[O-])c1	.	84.5	?	.	.
Cc1nn(C(C)C(=O)Nc2cccc(F)c2)c(=O)c2c1sc1ccccc12 (centres undefined)	-	.	.	.	.
CCOC(=O)C(C(=O)OCC)c1cc(Br)c2noc3c2c1C(=O)c1ccccc1-3	-	91.3	-	-	-
Cc1ccc(C)c(NC(=O)C2CCCN(S(=O)(=O)c3c(C)noc3/C=C/N(C)C)C2)c1 (centres undefined)	-	-	-	37	-
O=C(O)c1ccc(-n2nnnc2SCc2ccccc2F)cc1	-	-	-	37	-
CCOC(=O)C(=CNc1cc(C)nn1-c1ccc(C)cc1)C(=O)OCC	-	65	-	-	-
N/C(=N\OS(=O)(=O)c1ccc2ccccc2c1)c1ccncc1	-	151	41	-	-
CC(C)c1nnc(NC(=O)CCC(=O)Nc2ccc(F)cc2)s1	-	-	-	-	-
CCN(CC(O)CON=C1c2ccccc2-c2ccccc21)S(=O)(=O)c1ccc(C)cc1 (centres undefined)	-	-	-	34	-
COc1cc(/C=C2\SC(=S)N(Nc3ncc(C(F)(F)F)cc3Cl)C2=O)ccc1O	-	-	-	-	-
Cc1ccc(Nc2ncnc3c2cnn3-c2ccccc2)c(C)c1	-	.	.	.	-
CC1(C)CC(=O)N(CC(=O)NC2CCCC2)c2ccccc2S1(=O)=O	-	-	-	-	-
CCCCSCCCNC(=O)CN1C(=O)COc2ccc(S(=O)(=O)N3CCC(C)CC3)cc21	-	.	.	.	-
O=C(OCc1nc2ccccc2s1)c1ccc(Br)s1	-	-	-	32	-
CCOC(=O)N1CCN(Cc2c(NC(=O)c3ccco3)sc(C)c2C)CC1	-	-	-	-	.
COCCn1nnnc1C(c1ccc(O)c(OC)c1)N1CCc2ccccc2C1 (centres undefined)	-	-	-	43.6	-
SMILES	D2 ag-1	D2 PAM-1	D2 ag-2	D2 antag	D2 PAM-2
CC(C)Oc1ccc(C2CC(=O)N(c3ccc(N(C)C)cc3)C2=O)cc1 (centres undefined)	-	-	-	34	-
Cc1cc2nc(N)sc2cc1C	-	-	-	34	-
COc1ccc(C2CC(c3ccccc3)=NN2C(=O)COC(=O)c2cc(S(=O)(=O)N3CCOCC3)ccc2Cl)cc1 (centres undefined)	-	-	-	32	-
On1c(-c2ccccc2Cl)nc2ccccc21	-	-	-	-	-
Cc1ccccc1OCC(=O)N/N=C/c1cccc(Oc2ccc([N+](=O)[O-])cc2[N+](=O)[O-])c1	-	55	-	-	-
COc1ccc(CN2CCN(C(=O)CCC(=O)c3ccc(C)s3)CC2)cc1OC	-	-	-	-	-
CC1=C(C)/C(=N/OC(=O)c2cccc([N+](=O)[O-])c2)C=CC1=O	-	-	?	34.0	-
O=C(Oc1ccc(F)cc1)c1nc(SCc2ccccc2F)ncc1Cl	-	.	.	.	-
CCc1nc(SCC(=O)Nc2cc(C)ccc2OC)c2c(C)c(C)sc2n1	-	-	-	44	-
CCn1c(CNC(=O)C23CC4CC(CC(C4)C2)C3)nnc1SCC(=O)Nc1nnc(C)s1	-	-	-	-	43
Cc1sc2nc(CSc3ccccc3)nc(N3CCN(C)CC3)c2c1C	-	-	-	90	-
COc1cc(C2c3c(-c4ccccc4)n[nH]c3C(=O)N2c2ccccc2)ccc1O (centres undefined)	-	52	-	-	-
CCS(=O)(=O)N1CC(=O)N(c2ccc(C)c(C)c2)C(C)(C(=O)NC2CCCCC2)C1 (centres undefined)	-	.	.	.	-
CSc1ccc(CN2CCC(Oc3cccc(C(=O)N4CCCC4)c3)CC2)cc1	-	-	-	-	-
CC1CCN(CCOc2ccc(OCc3ccccc3)cc2)CC1	-	-	-	30.9	-
Cn1c(CN2CCN(c3ccccc3NS(C)(=O)=O)CC2)nc2ccccc21	-	-	-	33	-
COc1cc(OC)cc(C(=O)OCC(=O)N2CCCC2)c1	-	-	-	-	-
CCO[C@H]1OC(C(=O)Nc2ccccc2)=C[C@@H](c2csc3ccccc23)[C@@H]1CCCO	-	-	-	-	-
COc1cc(/C=C/C(=O)OCC(=O)NC(=O)NC(C)C)ccc1OCC#N	-	-	-	46	-
Cc1nnc(NC(=O)CSc2nnc(C(C)NC(=O)c3ccccc3F)n2C)s1 (centres undefined)	-	-	-	-	-
NC(=O)c1cccc([N+](=O)[O-])c1	-	-	-	-	-
Brc1cccc(OCCCN2CCCCCC2)c1	-	-	-	-	-
CC(C)OC(=O)C1C(=O)CC(C)(O)C(C(=O)OC(C)C)C1c1cccc(O)c1 (centres undefined)	-	-	-	32	-
COc1ccc(Br)cc1CN1CCN(Cc2c[nH]c3ccccc23)CC1	-	-	-	86.8	-
N#C/C(=C\c1ccc(N2CCOCC2)o1)C(=O)Nc1ccc(O)cc1	-	-	-	-	-
SMILES	D2 ag-1	D2 PAM-1	D2 ag-2	D2 antag	D2 PAM-2
COCC1CCN(Cc2cn(-c3ccccc3F)nc2-c2cc(C)sc2C)CC1	-	-	-	73	-
Cc1ccc(NC(=O)C2CCCCC2)cc1C	-	-	-	36	-
CCOC(=O)c1cccc(NC(=O)c2ccc3c(Cl)c4c(nc3c2)CCC4)c1	-	.	.	.	-
O=C(Cc1cccs1)Nc1cc(S(=O)(=O)N2CCCCC2)ccc1Cl	-	-	-	-	77
COc1ccccc1N1CCN(C(=O)c2coc(=O)c(Br)c2)CC1	-	-	-	42.8	-
O=C(COc1ccc(Br)cc1Cl)NC1CCN(Cc2ccccc2)CC1	-	-	-	67	-
COc1ccccc1CCNC(=O)C(=O)NCC(c1cccnc1)N1CCN(c2ccccc2)CC1 (centres undefined)	-	.	.	.	-
CCN(CC)c1cc2c(cc1F)c(=O)c(S(=O)(=O)c1ccc(OC)cc1)cn2CC	-	.	.	.	-
O=C(Nc1ccccc1)c1nc[nH]c1C(=O)NCCNC(=O)c1[nH]cnc1C(=O)Nc1ccccc1	.	61	?	.	.
Cc1nnc(SC(C)C(=O)NCC2CCCO2)s1 (centres undefined)	-	-	-	31	-
